Where a name gives a salt, the structure may show the parent alone.
test system: A549; assay: Euclidean distance of Cell Painting phenotypic profile (signed KS, 77 features) to DMSO centroid (dimensionless distance); higher = stronger phenotypic change vs DMSO (phenoactivity); settings: 48 h; 5 or 10 uM (library dependent)
Summary of the method: (§1)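 Stained cells were imaged confocally at 20X with 9 fields per well, after 48 h of exposure to library compounds at 10 or 5 uM (set by library; 0.1% DMSO final). The cells were five cancer lines and a healthy fibroblast line. From the images, Harmony extracted 77 features, each expressed as a signed Kolmogorov-Smirnov statistic relative to same-plate vehicle wells. Phenoactivity is measured as Euclidean distance to the median vehicle profile, using plate-position-corrected, correlation-weighted profiles averaged across replicates at the top dose.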

SMILES	Euclidean distance
Cn1c(CCCCCCC(=O)NO)nc2cc(N(CCCl)CCCl)ccc21 [Tinostamustine(EDO-S101)]	3.53
O=C1CC[C@@]2(O)[C@H]3Cc4ccc(O)c5c4[C@@]2(CCN3CC2CC2)[C@H]1O5 [Naltrexone HCl]	0.818
Cc1cccc(Cc2c[nH]cn2)c1C [Detomidine HCl]	0.895
CNCC(O)c1ccc(O)cc1 (stereo not given) [Synephrine HCl]	0.451
Clc1ccc(C(OCCN2CCCCC2)c2ccccc2)cc1 (stereo not given) [Cloperastine hydrochloride]	1.16
COc1cc(OC)c(OC)cc1C=O [Asaraldehyde]	0.833
Oc1cccc2cccnc12 [8-Hydroxyquinoline]	1.4
Cc1cc(C(C#N)c2ccc(Cl)cc2)c(Cl)cc1NC(=O)c1cc(I)cc(I)c1O (stereo not given) [Closantel]	0.707
O=P(O)(NCCCl)NCCCl [Palifosfamide]	0.923
C[C@]12CCC(=O)C[C@@H]1CC[C@@H]1[C@@H]2CC[C@]2(C)[C@@H](O)CC[C@@H]12 [Dihydrotestosterone(DHT)]	0.944
O=c1ccc2ccc3occc3c2o1 [Isopsoralen]	0.993
CC(C)[N+](C)(CCC(C(N)=O)(c1ccccc1)c1ccccc1)C(C)C [Isopropamide Iodide]	0.953
CCCCCc1cc(O)cc(O)c1 [Olivetol]	0.742
NCC(O)c1ccc(O)cc1 (stereo not given) [(+.-)-Octopamine HCl]	0.639
C[C@H]1CC(=O)C[C@@H]2CC[C@H]3[C@@H]4CC[C@H](O)[C@@]4(C)CC[C@@H]3[C@]21C [Mesterolone]	1.27
O=[N+]([O-])c1ncc[nH]1 [Azomycin]	1.17
COCC1(CO)C(=O)C2CCN1CC2 (stereo not given)	3.25
CN1c2ccccc2C(NCCCCCCC(=O)O)c2ccc(Cl)cc2S1(=O)=O (stereo not given) [Tianeptine sodium]	0.593

SMILES	Euclidean distance
CN1C[C@H](C(=O)N[C@]2(C)O[C@@]3(O)[C@@H]4CCCN4C(=O)[C@H](Cc4ccccc4)N3C2=O)C[C@@H]2c3cccc4[nH]cc(c34)C[C@H]21 [Dihydroergotamine Mesylate]	1.93
NCCc1c[nH]c2ccc(O)cc12 [Serotonin HCl]	0.797
CCC(=O)O[C@H]1CC[C@H]2[C@@H]3CC[C@H]4CC(=O)[C@H](C)C[C@]4(C)[C@H]3CC[C@]12C [Drostanolone Propionate]	1.02
CC(=O)NC1CCSC1=O (stereo not given) [Citiolone]	0.873
CN1CCC(C(=O)c2cccc(NC(=O)c3c(F)cc(F)cc3F)n2)CC1 [Lasmiditan succinate]	0.669
C[N+]1(C)[C@@H]2C[C@@H](OC(=O)[C@H](CO)c3ccccc3)C[C@H]1[C@@H]1O[C@@H]12 [Methscopolamine]	0.693
CC(=O)[C@H]1CC[C@H]2[C@@H]3CC[C@H]4C[C@H](O)CC[C@]4(C)[C@H]3CC[C@]12C [Allopregnanolone]	0.818
NC(=O)CN1CCCC1=O [Piracetam]	0.813
O=[N+]([O-])O[C@@H]1CO[C@H]2[C@@H]1OC[C@@H]2O [Isosorbide Mononitrate]	1.13
C=C1[C@@H](C)[C@H]2[C@H](Cc3ccccc3)NC(=O)[C@]23[C@H](OC(C)=O)/C=C/[C@@](C)(O)C(=O)[C@@H](C)C/C=C/[C@H]3[C@@H]1O [Cytochalasin D]	3.63
C=C(C)[C@H]1Cc2c(ccc3c2O[C@@H]2COc4cc(OC)c(OC)cc4[C@@H]2C3=O)O1 [Rotenone (Barbasco)]	2.97
Cc1cccc(C)c1NC1=NCCCS1 [Xylazine]	0.386
CC(=O)Nc1ccc(OC[C@](C)(O)C(=O)Nc2ccc([N+](=O)[O-])c(C(F)(F)F)c2)cc1 [Andarine]	1.78
CC1(C)S[C@@H]2[C@H](N)C(=O)N2[C@H]1C(=O)O [6-Aminopenicillanic acid]	0.648
Cc1ccc(/N=C/N(C)/C=N/c2ccc(C)cc2C)c(C)c1 [Amitraz]	0.885
COC1=C[C@@H]2[C@@H]3Cc4ccc(OC)c(O)c4[C@]2(CCN3C)CC1=O [Sinomenine hydrochloride]	0.883
CC(C)(C)c1cc(C=C(C#N)C#N)cc(Br)c1O	1.74

test system: DU145; assay: as above; settings: 48 h; 5 or 10 uM (library dependent)
Summary of the method: as §1

SMILES	Euclidean distance
Cn1c(CCCCCCC(=O)NO)nc2cc(N(CCCl)CCCl)ccc21 [Tinostamustine(EDO-S101)]	3.45
O=C1CC[C@@]2(O)[C@H]3Cc4ccc(O)c5c4[C@@]2(CCN3CC2CC2)[C@H]1O5 [Naltrexone HCl]	0.868
Cc1cccc(Cc2c[nH]cn2)c1C [Detomidine HCl]	1.16
CNCC(O)c1ccc(O)cc1 (stereo not given) [Synephrine HCl]	0.914
Clc1ccc(C(OCCN2CCCCC2)c2ccccc2)cc1 (stereo not given) [Cloperastine hydrochloride]	1.16
COc1cc(OC)c(OC)cc1C=O [Asaraldehyde]	0.776
Oc1cccc2cccnc12 [8-Hydroxyquinoline]	2.11
Cc1cc(C(C#N)c2ccc(Cl)cc2)c(Cl)cc1NC(=O)c1cc(I)cc(I)c1O (stereo not given) [Closantel]	0.758
O=P(O)(NCCCl)NCCCl [Palifosfamide]	1.53
C[C@]12CCC(=O)C[C@@H]1CC[C@@H]1[C@@H]2CC[C@]2(C)[C@@H](O)CC[C@@H]12 [Dihydrotestosterone(DHT)]	0.925
O=c1ccc2ccc3occc3c2o1 [Isopsoralen]	0.786
CC(C)[N+](C)(CCC(C(N)=O)(c1ccccc1)c1ccccc1)C(C)C [Isopropamide Iodide]	1.08
CCCCCc1cc(O)cc(O)c1 [Olivetol]	0.801
NCC(O)c1ccc(O)cc1 (stereo not given) [(+.-)-Octopamine HCl]	0.896
C[C@H]1CC(=O)C[C@@H]2CC[C@H]3[C@@H]4CC[C@H](O)[C@@]4(C)CC[C@@H]3[C@]21C [Mesterolone]	1.33
O=[N+]([O-])c1ncc[nH]1 [Azomycin]	1.36
COCC1(CO)C(=O)C2CCN1CC2 (stereo not given)	4.09
CN1c2ccccc2C(NCCCCCCC(=O)O)c2ccc(Cl)cc2S1(=O)=O (stereo not given) [Tianeptine sodium]	0.767

SMILES	Euclidean distance
CN1C[C@H](C(=O)N[C@]2(C)O[C@@]3(O)[C@@H]4CCCN4C(=O)[C@H](Cc4ccccc4)N3C2=O)C[C@@H]2c3cccc4[nH]cc(c34)C[C@H]21 [Dihydroergotamine Mesylate]	0.862
NCCc1c[nH]c2ccc(O)cc12 [Serotonin HCl]	1.01
CCC(=O)O[C@H]1CC[C@H]2[C@@H]3CC[C@H]4CC(=O)[C@H](C)C[C@]4(C)[C@H]3CC[C@]12C [Drostanolone Propionate]	0.706
CC(=O)NC1CCSC1=O (stereo not given) [Citiolone]	0.825
CN1CCC(C(=O)c2cccc(NC(=O)c3c(F)cc(F)cc3F)n2)CC1 [Lasmiditan succinate]	1.83
C[N+]1(C)[C@@H]2C[C@@H](OC(=O)[C@H](CO)c3ccccc3)C[C@H]1[C@@H]1O[C@@H]12 [Methscopolamine]	0.721
CC(=O)[C@H]1CC[C@H]2[C@@H]3CC[C@H]4C[C@H](O)CC[C@]4(C)[C@H]3CC[C@]12C [Allopregnanolone]	1.1
NC(=O)CN1CCCC1=O [Piracetam]	0.735
O=[N+]([O-])O[C@@H]1CO[C@H]2[C@@H]1OC[C@@H]2O [Isosorbide Mononitrate]	0.879
C=C1[C@@H](C)[C@H]2[C@H](Cc3ccccc3)NC(=O)[C@]23[C@H](OC(C)=O)/C=C/[C@@](C)(O)C(=O)[C@@H](C)C/C=C/[C@H]3[C@@H]1O [Cytochalasin D]	3.2
C=C(C)[C@H]1Cc2c(ccc3c2O[C@@H]2COc4cc(OC)c(OC)cc4[C@@H]2C3=O)O1 [Rotenone (Barbasco)]	3.54
Cc1cccc(C)c1NC1=NCCCS1 [Xylazine]	1.01
CC(=O)Nc1ccc(OC[C@](C)(O)C(=O)Nc2ccc([N+](=O)[O-])c(C(F)(F)F)c2)cc1 [Andarine]	0.858
CC1(C)S[C@@H]2[C@H](N)C(=O)N2[C@H]1C(=O)O [6-Aminopenicillanic acid]	1.01
Cc1ccc(/N=C/N(C)/C=N/c2ccc(C)cc2C)c(C)c1 [Amitraz]	0.902
COC1=C[C@@H]2[C@@H]3Cc4ccc(OC)c(O)c4[C@]2(CCN3C)CC1=O [Sinomenine hydrochloride]	1.1
CC(C)(C)c1cc(C=C(C#N)C#N)cc(Br)c1O	0.863

— the supplement of paper PMC10127200
